The subject of experiment [1] is HeLa. Briefly: Primary qHTS to identify gynecologic anti-cancer compounds using libraries of approved drugs and bioactive compounds (AID 1345084). Note: nearly all actives have a fitted effect of over 55% in size. Conditions: Gynecologic cancer cell panel viability, ATPlite luminescence, 48 h; series mostly up to 57.5 µM. In short, it runs like this: (§1)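 ATP-based viability (ATPlite), 1,000 cells/well, 16 h pre-incubation, 48 h compound at 37 C, 5% CO2, 15 min RT before read.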
(Quantitative high-throughput screening tests each substance at several concentrations.)

In experiment [2] the test system is Hek293T. Described as above. The following applies: Gynecologic cancer cell panel viability, ATPlite luminescence, 48 h, control line for the selectivity index; series mostly up to 57.5 µM. In outline: as §1
A general note: ATP-based viability assays read luminescence as a measure of living cells.

The test system of experiment [3] is JEG-3. The experiment is described as above. The following applies: Gynecologic cancer cell panel viability, ATPlite luminescence, 48 h; series mostly up to 57.5 µM. In short, it runs like this: as §1
Experiment [4] deals with OV90. Described as above. The following applies: Gynecologic cancer cell panel viability, ATPlite luminescence, 48 h; series mostly up to 57.5 µM. In outline:
as §1

The test system of experiment [5] is PA-1. Described as above. Conditions: Gynecologic cancer cell panel viability, ATPlite luminescence, 48 h; series mostly up to 57.5 µM. In short, it runs like this: as §1
Experiment [6] deals with SKOV3. The description is as above. Conditions: Gynecologic cancer cell panel viability, ATPlite luminescence, 48 h; series mostly up to 57.5 µM. In short, it runs like this:
as §1

Experiment [7] deals with Tov-21-G. Described as above. Conditions: Gynecologic cancer cell panel viability, ATPlite luminescence, 48 h; series mostly up to 57.5 µM. In outline:
as §1

The test system of experiment [8] is Tov112D. Described as above. Conditions: Gynecologic cancer cell panel viability, ATPlite luminescence, 48 h; series mostly up to 57.5 µM. In short, it runs like this:
as §1

Experiment [9] can be described thus: Drug repurposing screens with cells derived from glioblastoma tumor samples (AID 1345199). Note: nearly all actives have a fitted effect of over 40% in size. The following applies: GBM patient neurospheres viability, ATP luminescence, 48 h. In outline:
(§2)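 Four patient lines of CD133+ GBM neurospheres were screened at several concentrations; hits were retested in those lines plus three slower-growing GBM lines, using 48-hour treatment and ATP-based viability.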

Experiment [10] relates to astro. The description is as above. Conditions: viability, ATP luminescence, 48 h; series mostly up to 45.9 µM. In short, it runs like this: as §2
[11] abbreviates: at 45.9 µM (top of the series), tumour line B.
Setting [12] is: at 45.9 µM (top of the series), tumour line D.
[13] abbreviates: at 46 µM (top of the series), tumour line A.
Setting [14] is: at 46.1 µM (top of the series), tumour line C.
[15] abbreviates: at 20 µM (top of the series), tumour line C.
[16] abbreviates: at 21.2 µM (top of the series), tumour line B.
Setting [17] is: at 21.2 µM (top of the series), tumour line D.
Setting [18] is: at 21.3 µM (top of the series), tumour line A.

Values joined by “and” are separate entries in the source; they are usually repeats but may differ in a detail not shown here. Equal values may be shown once. Results filed as inconclusive are left out. Where a structure was tested more than once in an assay, its records may differ in their call. Unmarked numbers belong to inactive results. Active and inactive are the calls of the source. Calls come from the whole dose curve; as a rule, active = well fitted curve in the direction sought with a large enough effect; inconclusive = small, poorly fitted or top-dose-only effect, or another doubt; inactive = no such curve, though single readings can be large; an effect the other way counts as inactive or inconclusive.

The results in this text go back to PubChem BioAssay (NCATS).
% is set by controls: 0 for no effect and ±100 for the full control effect; potency is the fitted concentration of half-maximal effect.

Consider `N[C@@H](CSSC[C@H](N)C(=O)O)C(=O)O`, for which the activity change, negative = cytotoxicity in experiment [1] was 1.97% [at 0.462 µM]; in experiment [2], 4.09% [at 0.462 µM]; in [3], -2.56% [at 0.462 µM]; in experiment [4], 16.5% [at 0.462 µM]; in [5], -8.19% [at 0.462 µM]; in experiment [6], 0% [at 0.462 µM]. Besides, the activity change, negative = cytotoxicity in experiment [7] was 3.42% [at 0.462 µM]; in experiment [8], 1.24% [at 0.462 µM]. Also, the activity, negative = cell killing in experiment [9] (setting [11]) was 7.37%; in experiment [9] (setting [12]) it was 8.78%; in [9] (setting [13]) it was 8.9%; in experiment [9] (setting [14]) it was -5.12%. Moreover, the Potency entry in experiment [10] is “inactive”.
With `Cc1cccc(Nc2cc(Cl)nc(SCC(=O)O)n2)c1C`, the Potency entry in [1], in experiment [2], in experiment [3], in experiment [4], in experiment [5] and in experiment [6] was “inactive” in each case. For the same compound, the Potency entry in experiment [7], in experiment [8] and in [10] was “inactive” in each case. The activity, negative = cell killing was -5.07% in experiment [9] (setting [11]), -15.1% in [9] (setting [12]), -33.3% in experiment [9] (setting [13]) and 0.18% in [9] (setting [14]).
As for `C[C@@H]1CCN(C(=O)[C@H](CCCN=C(N)N)NS(=O)(=O)c2cccc3c2NC[C@H](C)C3)[C@@H](C(=O)O)C1`, the Potency result in [1], in experiment [2], in [3], in [4], in [5] and in experiment [6] was “inactive” each time. In addition, the Potency result in experiment [7], in experiment [8] and in experiment [10] was “inactive” each time. For the same compound, the activity, negative = cell killing in experiment [9] (setting [11]) was 7.31%; in experiment [9] (setting [12]), -6.42%; in experiment [9] (setting [13]) it was -6.41%; in experiment [9] (setting [14]), -2.45%.
Regarding `C=CCn1c(=O)n([C@@H]2O[C@H](CO)[C@@H](O)[C@H]2O)c2nc(N)[nH]c(=O)c21`, the Potency result in [1], in experiment [2], in [3], in experiment [4], in experiment [5] and in experiment [6] was “inactive” throughout. For the same compound, the Potency result in experiment [7], in experiment [8] and in experiment [10] was “inactive” in each case. In addition, the activity, negative = cell killing is -4.36% in experiment [9] (setting [11]), 2.91% in experiment [9] (setting [12]), -17.2% in experiment [9] (setting [13]) and -7.78% in experiment [9] (setting [14]).
For `CCCCc1ncc(/C=C(\Cc2cccs2)C(=O)O)n1Cc1ccc(C(=O)O)cc1`, the Potency entry in [1], in [2], in [3], in [4], in experiment [5] and in experiment [6] was “inactive” throughout. Also, the Potency entry in [7], in experiment [8] and in [10] was “inactive” throughout. Moreover, the activity, negative = cell killing in experiment [9] (setting [11]) is -7.78%; in [9] (setting [12]), 9.77%; in experiment [9] (setting [13]), -19.8%; in experiment [9] (setting [14]), -1.88%.
For the compound `CC1=C(CC(=O)O)c2cc(F)ccc2/C1=C\c1ccc(S(C)(=O)=O)cc1`, the Potency result in experiment [1], in experiment [2], in experiment [3], in [4], in [5] and in experiment [6] was “inactive” in each case. Further, the Potency entry in experiment [7], in [8] and in experiment [10] was “inactive” each time. The activity, negative = cell killing was -11.4% in experiment [9] (setting [11]), -18.4% in [9] (setting [12]), -33% in experiment [9] (setting [13]) and 4.54% in [9] (setting [14]).
On to `CCN(CC)CCOC(=O)C1(C2CCCCC2)CCCCC1`, for which the Potency result in [1], in experiment [2], in experiment [3], in [4], in experiment [5] and in experiment [6] was “inactive” each time. Moreover, the Potency entry in experiment [7] and in [8] was “inactive” in each case.
As for `C[C@H](N)[C@H](O)c1cccc(O)c1`, the Potency entry in experiment [1], in experiment [2], in [3], in experiment [4], in experiment [5] and in [6] was “inactive” in each case. In addition, the Potency result in experiment [7], in [8] and in experiment [10] was “inactive” throughout. Also, the activity, negative = cell killing is -4.02% in experiment [9] (setting [15]), -13% in experiment [9] (setting [16]), -3.31% in [9] (setting [17]) and -12.7% in experiment [9] (setting [18]).
With `COc1ccccc1O`, the Potency result in experiment [1], in [2], in experiment [3], in experiment [4], in experiment [5] and in experiment [6] was “inactive” each time. Besides, the Potency entry in [7], in [8] and in [10] was “inactive” throughout. The activity, negative = cell killing in [9] (setting [11]) is -3.97%; in [9] (setting [12]), 4.42%; in experiment [9] (setting [13]), -31.4%; in experiment [9] (setting [14]), 30.9%; in experiment [9] (at 91.6 µM (top of the series), tumour line B), -1.8%; in [9] (at 91.6 µM (top of the series), tumour line D) it was -26.1%. For the same compound, the activity, negative = cell killing in experiment [9] (at 99.2 µM (top of the series), tumour line C) is -15%.
As for `CC1=C(C/C=C(\C)CCC[C@H](C)CCC[C@H](C)CCCC(C)C)C(=O)c2ccccc2C1=O`, the Potency entry in experiment [1], in experiment [2], in [3], in experiment [4], in [5] and in experiment [6] was “inactive” in each case. In addition, the Potency result in experiment [7] and in [8] was “inactive” each time. The activity, negative = cell killing in [9] (setting [14]) was -10.9%. Besides, the Potency in [9] (tumour line A) is 11.2 µM (active).
In the case of `O=Cc1ccccc1C=O`, the Potency entry in [1], in experiment [2], in experiment [3], in experiment [4], in experiment [5] and in [6] was “inactive” in each case. The Potency entry in [7] and in experiment [8] was “inactive” each time. In addition, in experiment [9] (setting [14]), the activity, negative = cell killing was -17%. In experiment [9] (tumour line D), the Potency was 35.5 µM (active).
For the compound `Cc1cccc(C)c1NC(=O)CN(CC(=O)O)CC(=O)O`, the Potency result in experiment [1], in experiment [2], in experiment [3], in experiment [4], in [5] and in [6] was “inactive” throughout. Moreover, the Potency entry in experiment [7], in experiment [8] and in experiment [10] was “inactive” in each case. The activity, negative = cell killing in experiment [9] (setting [11]) is 1.75%; in experiment [9] (setting [12]) it was -3.71%; in experiment [9] (setting [13]) it was -11.4%; in experiment [9] (setting [14]), -3.39%.
Turning to `C[C@]12CC[C@@H]3c4ccc(O)cc4CC[C@H]3[C@@H]1CC[C@@H]2OC(=O)CCC1CCCC1`, the Potency was 10 µM (active) and 20 µM (active) in experiment [1]; 7.94 µM (active) and 22.4 µM (active) in experiment [9] (tumour line A); 35.5 µM (active) in experiment [9] (tumour line B); 35.5 µM (active) and 20 µM (active) in experiment [9] (tumour line D). For the same compound, the Potency result in experiment [2], in experiment [3], in experiment [4], in experiment [5], in experiment [6] and in [7] was “inactive” each time. Besides, the Potency entry in experiment [8] is “inactive”. For the same compound, the activity, negative = cell killing in [9] (setting [14]) is -26.4% and -9.85%.
On to `NC(CSCC(=O)O)C(=O)O` (stereo unspecified), for which the Potency result in experiment [1], in [2], in experiment [3], in experiment [4], in [5] and in experiment [6] was “inactive” throughout. The Potency result in experiment [7], in experiment [8] and in [10] was “inactive” in each case. Also, the activity, negative = cell killing is -1.36% in [9] (setting [11]), -6.13% in experiment [9] (setting [12]), -25.4% in experiment [9] (setting [13]) and -7.6% in [9] (setting [14]).
Take `Nc1ccc(S(=O)(=O)NC(=O)c2ccccc2)cc1`: the Potency entry in [1], in experiment [2], in experiment [3], in [4], in experiment [5] and in [6] was “inactive” in each case. The Potency entry in experiment [7], in experiment [8] and in experiment [10] was “inactive” in each case. The activity, negative = cell killing in experiment [9] (setting [15]) is -23.5%; in [9] (setting [16]) it was -10.1%; in experiment [9] (setting [17]), -27.1%; in experiment [9] (setting [18]) it was -8.76%.
